# Test results taken from PubChem BioAssay (EPA / NIEHS).
# Records with an inconclusive call do not appear. The source made the active and inactive calls. The calls were made as follows: active = hit-call score of the fitted dose curve at least 0.9, where 1 is the maximum; inconclusive = response in the unintended direction; inactive = score below 0.9. Peptide text beside a SMILES is read from it.
# Assay: CCTE_Deisenroth_AIME_384WELL_CTox_Active: Cytotoxicity Assessment (CTOX) in CCTE's 384-well Estrogen Receptor Transactivation Assay with AIME metabolic competence (metabolism positive), Deisenroth Lab (AID 2284037);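 also: chemicals first conditioned 2 h by alginate-bound induced rat liver S9 before cells; activity means signal loss indicating cell death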
# Protocol: CCTE_Deisenroth_AIME_384WELL (AIME metabolism assay) is a cell-based, single-readout assay that uses VM7Luc4E2, a human mammary gland/breast cell line, with measurements taken at 24 hour after chemical dosing in a 384-well plate.CCTE_Deisenroth_AIME_384WELL_CTox_Active is one of four assay components measured or calculated from the CCTE_Deisenroth_AIME_384WELL assay. It is designed to make measurements of a protease substrate, a type of viability indicator, as detected with substrate cleavage to a fluorescent probe in living cells.CCTE_Deisenroth_AIME_384WELL_CTox_Active is a component of the CCTE_Deisenroth_AIME_384WELL assay that measures the effect of retroftting the VM7Luc ERTA assay with the Alginate Immobolization of Metabolic Enzymes (AIME) metabolism method. AIME is optimized to impart phase I hepatic metabolism using phenobarbital/beta-naphthoflavone induced hepatic S9 from male Sprague Dawley rats. Parent chemicals are incubated for 2 hours in the AIME assay prior to transfer to the VM7Luc ERTA assay plate. […] This endpoint evaluates cytotoxicity in metabolism positive mode. Using a type of flourescent probe in VM7Luc cells, loss-of-signal activity can be used to understand loss of viability. This assay endpoint, CCTE_Deisenroth_AIME_384WELL_CTox_Active, was analyzed with bidirectional fitting in the ERTA assay.
# The AIME procedure consists of a preparative "pre-stamping" step using a barium chloride/poly-L-lysine (PLL) solution followed by "stamping" the lid in alginate-hepatic S9 (metabolism positive) or alginate-water (metabolism negative) to form microspheres. Once stamping is completed, the AIME lids are placed in duplicate microplates (metabolism positive or negative) containing chemical solutions and incubated for two hours to facilitate metabolic reactions. The conditioned medium, containing parent chemical or metabolites, is then transferred to the cell-based VM7Luc Estrogen Receptor Transactivation Assay (ERTA) for 24 hours. A typical experimental design tests a 10-point concentration series (0.002 - 200 uM) for 8 compounds (96-well format) (Deisenroth 2020) or 32 compounds (384-well format) (Hopperstad 2022) in single technical replicate. AIME assay controls include trans-stilbene (bioactivated control) and ethylparaben (bioinactivated control). ERTA assay plate controls include 17-beta estradiol (positive control) and DMSO (solvent control). Experiments typically comprise a minimum of four experimental replicates (n=4).
Structure (SMILES),outcome,AC50
COC(=O)[C@H](Cc1ccccc1)NC(=O)[C@@H](N)CC(=O)O (H-Asp-Phe-OMe),inactive,
CCCCNS(=O)(=O)c1ccccc1,inactive,
O=C(O)C1CCC(C(=O)O)CC1 (configuration not stated),inactive,
CCCCCCCCCC[N+](C)(CCCCCCCCCC)CCC[Si](OC)(OC)OC,,49.4 µM (active)
O=C(O)/C=C/c1ccccc1,inactive,
CC(C)c1cc(C(C)C)cc(C(C)C)c1,inactive,
O=C(O)c1cc(O)c2ccccc2c1O,,34.5 µM (active)
O=c1c(O)c(-c2ccc(O)cc2O)oc2cc(O)cc(O)c12,,100 µM (active)
O=C(Oc1ccccc1)c1ccccc1O,inactive,
C=C(C)C1CC=C(C)CC1 (configuration not stated),inactive,
C=CCOC(=O)c1ccc(C(=O)OCC=C)c(C(=O)OCC=C)c1,inactive,
CCCCCCOc1ccc(N)cc1,inactive,
O=C(O)CCC(=O)O,inactive,
CCCCC/C=C\C/C=C\CCCCCCCC(=O)O,inactive,
C[Si](C)(C)N[Si](C)(C)C,inactive,
CC(CCC(=O)O)(c1ccc(O)cc1)c1ccc(O)cc1,inactive,

Structure (SMILES),outcome,AC50
CCCCCCCCCC(C)=O,inactive,
CCCC(CC)c1ccccc1 (configuration not stated),inactive,
C=C[C@@]1(C)CC(=O)[C@]2(O)[C@@]3(C)[C@@H](O)CCC(C)(C)[C@@H]3[C@H](O)[C@H](OC(C)=O)[C@@]2(C)O1,,19.8 µM (active)
Cc1ccc([N+](=O)[O-])cc1N,inactive,
N#Cc1ccc(C(c2ccc(C#N)cc2)n2cncn2)cc1,inactive,
Nc1ccc(C(=O)O)cc1,inactive,
C=C1C[C@H]2[C@@H]3C=C(C)C4=CC(=O)CC[C@]4(C)[C@H]3CC[C@]2(C)[C@@]1(OC(C)=O)C(C)=O,inactive,
CCCCCCCCCCCCCCCCCCOS(=O)(=O)O,inactive,
C/C=C/C=C/CCCCCCCO,inactive,
O=S(=O)(O)c1ccc(N=Nc2c(O)ccc3ccccc23)cc1,,71.3 µM (active)
CC1=NN(c2ccc(S(=O)(=O)O)cc2)C(=O)C1N=Nc1ccccc1 (configuration not stated),,159 µM (active)
CCCCCC[C@@H](O)C/C=C\CCCCCCCC(=O)OCC(O)CO (some centres not stated),inactive,
O=C(Nc1ccccc1)c1cc(Cl)ccc1O,,33.4 µM (active)
CCCCCC(=O)OCC,inactive,
CCC1COC(=O)O1 (configuration not stated),inactive,
CCCCCCCCCCCCc1ccc(O)cc1,,72.1 µM (active)
